About 16,000 (4.4%) of roughly 360,000 compounds were called active. Entries that show only a call come without a potency. Not shown: some 9% with an inconclusive outcome. Calls follow the shape of the dose curve; as a rule, active = well fitted inhibition curve with a large enough effect; inconclusive = small, poorly fitted or top-dose-only effect; inactive = no such curve, though single readings can be large or run the other way. The full list was thinned out, with actives kept by preference.
target: Bromodomain adjacent to zinc finger domain protein 2B (Homo sapiens) (UniProt Q9UIF8); experiment: qHTS Assay for Inhibitors of BAZ2B; details: AlphaScreen BAZ2B-H3K14Ac peptide displacement; series mostly up to 114 µM; also: nearly all actives have a fitted effect of over 60% in size
How it was run: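 In this displacement format the biotinylated H3(5-23) peptide acetylated at Lys14 serves as ligand at 50 nM, with BAZ2B at 50 nM in PBS pH 7.4 containing 0.01% Tween-20. Donor and acceptor beads are 10 ug/mL final.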
Potency is read from the fitted curve at half-maximal effect.

Sequence of Bromodomain adjacent to zinc finger domain protein 2B (Homo sapiens) (Q9UIF8 whole entry, looked up, the tested form may be a part): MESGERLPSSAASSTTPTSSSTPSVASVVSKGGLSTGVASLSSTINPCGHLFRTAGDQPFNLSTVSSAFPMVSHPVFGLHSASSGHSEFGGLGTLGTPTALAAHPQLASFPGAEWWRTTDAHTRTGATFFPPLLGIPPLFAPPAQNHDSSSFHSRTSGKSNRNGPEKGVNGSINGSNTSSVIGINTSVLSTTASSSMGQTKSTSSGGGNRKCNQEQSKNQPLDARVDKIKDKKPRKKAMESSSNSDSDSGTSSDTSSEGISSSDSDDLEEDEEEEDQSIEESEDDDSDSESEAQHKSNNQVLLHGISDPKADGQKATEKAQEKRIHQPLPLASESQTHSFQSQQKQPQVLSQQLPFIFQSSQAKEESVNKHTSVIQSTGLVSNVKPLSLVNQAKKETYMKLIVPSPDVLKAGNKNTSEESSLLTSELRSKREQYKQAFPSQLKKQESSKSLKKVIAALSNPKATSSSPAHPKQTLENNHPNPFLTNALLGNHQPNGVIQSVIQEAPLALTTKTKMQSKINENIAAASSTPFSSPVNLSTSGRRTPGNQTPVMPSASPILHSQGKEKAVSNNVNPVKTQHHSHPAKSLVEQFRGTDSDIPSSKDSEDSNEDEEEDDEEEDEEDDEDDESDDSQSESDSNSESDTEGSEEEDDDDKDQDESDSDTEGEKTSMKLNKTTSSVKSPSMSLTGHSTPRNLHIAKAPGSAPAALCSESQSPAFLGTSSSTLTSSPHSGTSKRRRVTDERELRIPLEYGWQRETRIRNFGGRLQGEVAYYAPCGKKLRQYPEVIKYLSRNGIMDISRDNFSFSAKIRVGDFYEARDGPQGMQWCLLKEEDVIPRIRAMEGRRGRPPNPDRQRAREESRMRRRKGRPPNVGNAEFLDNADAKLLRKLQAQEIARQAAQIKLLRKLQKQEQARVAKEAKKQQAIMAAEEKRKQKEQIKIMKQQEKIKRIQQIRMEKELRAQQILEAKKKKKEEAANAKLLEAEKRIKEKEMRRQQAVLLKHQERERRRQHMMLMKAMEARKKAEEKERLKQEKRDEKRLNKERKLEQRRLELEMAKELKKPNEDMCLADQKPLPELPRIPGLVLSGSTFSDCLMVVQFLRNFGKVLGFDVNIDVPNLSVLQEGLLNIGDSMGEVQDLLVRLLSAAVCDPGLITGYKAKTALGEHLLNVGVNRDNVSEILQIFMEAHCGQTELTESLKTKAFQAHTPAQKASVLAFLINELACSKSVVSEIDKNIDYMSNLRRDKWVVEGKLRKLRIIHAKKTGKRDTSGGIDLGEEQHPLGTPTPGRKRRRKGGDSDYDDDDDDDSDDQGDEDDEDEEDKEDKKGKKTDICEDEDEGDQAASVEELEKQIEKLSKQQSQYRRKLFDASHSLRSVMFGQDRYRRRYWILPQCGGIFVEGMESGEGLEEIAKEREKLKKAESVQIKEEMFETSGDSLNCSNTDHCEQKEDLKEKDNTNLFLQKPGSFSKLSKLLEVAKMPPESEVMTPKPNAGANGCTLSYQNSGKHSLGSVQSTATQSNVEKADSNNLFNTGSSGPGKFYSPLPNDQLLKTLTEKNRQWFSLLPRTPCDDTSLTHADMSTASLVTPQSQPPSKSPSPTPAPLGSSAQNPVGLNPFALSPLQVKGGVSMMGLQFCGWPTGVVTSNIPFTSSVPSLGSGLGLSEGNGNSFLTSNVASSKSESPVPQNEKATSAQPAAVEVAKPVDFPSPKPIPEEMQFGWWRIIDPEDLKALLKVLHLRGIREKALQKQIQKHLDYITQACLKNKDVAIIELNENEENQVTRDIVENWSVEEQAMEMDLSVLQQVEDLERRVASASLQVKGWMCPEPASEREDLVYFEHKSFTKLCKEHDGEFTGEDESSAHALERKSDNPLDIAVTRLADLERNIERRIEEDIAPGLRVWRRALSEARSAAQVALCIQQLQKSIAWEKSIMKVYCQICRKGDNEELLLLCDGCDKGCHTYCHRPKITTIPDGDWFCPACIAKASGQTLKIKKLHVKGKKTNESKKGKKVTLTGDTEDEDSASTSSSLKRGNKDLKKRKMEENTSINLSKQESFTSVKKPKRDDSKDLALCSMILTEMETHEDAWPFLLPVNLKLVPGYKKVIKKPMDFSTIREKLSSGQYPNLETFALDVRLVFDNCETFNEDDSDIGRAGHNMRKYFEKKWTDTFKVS

SMILES	Potency
CCCC(=O)Nc1cc2nn(-c3ccccc3)nc2cc1C	inactive
CCOC(=O)c1ccc(NC(=O)CC2C(=O)N(c3ccccc3)C(=O)N2Cc2cccs2)cc1 (configuration not stated)	inactive
Cc1cccc(N2CCN(c3ccc(NC(=O)/C=C\C(=O)O)cc3)CC2)c1	35.5 µM (active)
O=C(CN1CCSCC1)N/N=C/c1ccc(F)cc1	50.1 µM (active)
COc1ccccc1/C=C/C=N/NC(=O)CN1CCN(Cc2ccccc2)CC1	inactive
CCOc1ccc(CNC(=O)c2cccc(Nc3nc4ccccc4n4nnnc34)c2)cc1OC	inactive
Cn1c(=O)c(=O)n(C)c2cc(NC(=O)c3ccccc3Br)ccc21	inactive
O=C(C1CCC1)N1CCN(c2ccccc2)CC1	inactive
Cc1ccccc1CSc1nc2c([nH]c3ccccc32)c(=O)n1C	inactive
COc1cccc(-c2nc(S(=O)(=O)c3ccc(C)cc3)c(NCc3ccccc3)o2)c1	inactive
CCOC(=O)c1cccc(NC(=O)Cn2cnc3nc4c(cc3c2=O)CCCC4)c1	inactive
O=C(N/N=C/c1ccccc1O)C1CCCC1	inactive
OCCn1c(-c2ccccc2)csc1=Nc1ccccc1	11.2 µM (active)
Cc1c(CCC(=O)O)c(=O)oc2cc(OCc3ccc(Br)cc3)ccc12	inactive
Cc1ccc(SCC(=O)Nc2ccc3oc(-c4ccccc4F)nc3c2)cc1	inactive
O=C(Cn1nc(Cc2cccnc2)c2ccccc2c1=O)N1CCN(c2ccccc2F)CC1	inactive
COc1cc(CN2CCCN(C)CC2)c([N+](=O)[O-])cc1OC	inactive
CCN(CC(=O)Nc1cc(Cl)ccc1C)C(=O)CSCc1ccc(C)cc1	inactive
CC(=C1C(=O)c2ccccc2C1=O)N1CCN(c2ccccn2)CC1	inactive
O=C(Nc1nnc(C2CC2)s1)c1ccccn1	5.62 µM (active)
Cc1cc(C(=O)OCC(=O)NCc2ccco2)c(C)n1-c1ccccc1	inactive
Cc1cccc(N=Nc2c(C)[nH]n(-c3ccccc3)c2=O)c1	3.16 µM (active)
CCN(CC)CCC(c1cc(OC)c(OC)c(OC)c1)c1c(OC)cc(OC)c2c(-c3ccccc3)cc(=O)oc12 (configuration not stated)	inactive
Cc1ccc(NC(=O)Nc2sc3nc4n(c(=O)c3c2C)CCC(C)CC4)c(Cl)c1 (configuration not stated)	inactive
CCOc1ccc(OCC)c(NC(=O)c2c(C)nn(-c3ccccc3)c2-n2cccc2)c1	inactive
COc1ccc(Cc2nc3ccc(C(=O)NCc4ccccc4Cl)cc3o2)cc1	inactive

SMILES	Potency
Cc1c(CNC(C)c2ccccc2)c(C(=O)O)c(C)n1Cc1c(F)cccc1Cl (configuration not stated)	inactive
S=C(Nc1cccc(Cl)c1)Nc1ccc2c(c1)OCCO2	inactive
CCOC(=O)c1ccc(NC(=O)C2CC(=O)NC(=Nc3ccc(C)c(C)c3)S2)cc1 (configuration not stated)	inactive
CCOc1ccc(-c2nonc2NC(=O)c2oc3ccc(CC)cc3c2C)cc1	inactive
CCCC(=O)N1CCN(c2nc3c(OC)ccc(C)c3s2)CC1	inactive
CCOC(=O)c1cc(-c2ccccc2)n(-c2cccc(C(=O)Nc3cc(OC)cc(OC)c3)c2)c1C	inactive
CSc1ccc(C2c3c(oc4ccccc4c3=O)C(=O)N2CCCN2CCOCC2)cc1 (configuration not stated)	inactive
COC(=O)c1cc(NC(=O)CN2CCN(C(C)=O)CC2)cc(C(=O)OC)c1	inactive
COc1ccc(-c2csc(Nc3ccc(O)cc3)n2)cc1	35.5 µM (active)
COc1ccc(C)cc1Nc1nc(-c2c(C)[nH]c3ccccc23)cs1	50.1 µM (active)
Cc1nc2ccccn2c(=O)c1NC(=O)c1c(F)cccc1F	inactive
c1ccc2sc(NN=C3CCCC3)nc2c1	inactive
CCOC(=O)c1ccc(CN(Cc2ccccc2)S(=O)(=O)c2ccc(Cl)cc2)cc1	inactive
CCOc1ccccc1CNC(=O)Nc1cn(CC(C)C)c(=O)c2ccccc12	inactive
CC(=O)NCc1ccc(-c2csc(NC(=O)CCCc3nc4ccccc4c(=O)[nH]3)n2)cc1	inactive
CCCCN(C)c1nnc(NC(=O)Nc2ccc(Br)c(C)c2)s1	inactive
COc1ccc(-n2c(SC)nc3sc4c(c3c2=O)CCN(C(C)=O)C4)cc1	inactive
Cc1cccc(NC(=O)c2cc3c(C)nn(-c4ccccc4)c3s2)c1	inactive
NC(=O)CSc1nnc(NC(=O)c2ccc3ccccc3c2)s1	inactive
O=C(CCSCc1ccccc1F)N1CCN(c2ccc(Cl)cc2)CC1	inactive
COc1ccc(NC(=O)CSc2nc(NS(=O)(=O)c3ccc(C)cc3)cc(=O)[nH]2)cc1	50.1 µM (active)
CCOC(=O)/C(C#N)=C/c1ccc(N2CCN(Cc3ccccc3)CC2)cc1	inactive
Cc1cc(C(=O)N/N=C/c2cc([N+](=O)[O-])cc(C)c2O)n[nH]1	25.1 µM (active)
C/C(CC(=O)Nc1ccc(N(C)C)cc1)=N\NC(=O)c1ccccc1F	inactive
NC(=O)CCN1CCN(S(=O)(=O)/C=C/c2ccccc2)CC1	inactive
COc1cc(NS(=O)(=O)c2ccc3ccccc3c2)c2ncccc2c1	inactive

SMILES	Potency
COCCn1c(SCC(=O)c2cc(C)ccc2C)nc2cc(C(=O)NC3CCCC3)ccc2c1=O	inactive
COc1cc(C(=O)NC(=S)NCc2ccco2)cc(OC)c1OC	inactive
O=C(CN1CCCC1)N1CCN(c2ccccc2)CC1	inactive
FC(F)(F)c1nc2ccccc2nc1N/N=C/c1ccc(Cl)cc1	inactive
CCCCS(=O)(=O)c1oc(-c2cccs2)nc1S(=O)(=O)c1ccccc1	inactive
CCN1CCN(CCCCOc2ccccc2F)CC1	50.1 µM (active)
O=C(NCc1ccc2c(c1)CCN2C(=O)c1ccccc1)Nc1cc(F)ccc1F	inactive
CCOC(=O)N1CCc2c(sc3c2C(=O)NC(c2ccccc2F)N3)C1 (configuration not stated)	inactive
Cc1ccnc(-n2sc3ccccc3c2=O)n1	25.1 µM (active)
CC1(C)CC(=O)C(N=Nc2ccc(S(=O)(=O)N3CCCCCC3)cc2)=C(O)C1	inactive
Cc1ccc(C)c(N2CCN(C(=O)Cn3ncc4c(=O)oc5ccc(C)cc5c43)CC2)c1	inactive
Cc1cc(C)cc(NC(=S)NCCc2c[nH]c3ccccc23)c1	28.2 µM (active)
COc1ccc2nc(SCc3ccccc3)nc(C)c2c1	inactive
COc1ccccc1-c1noc(-c2ccc(NCc3ccccc3)c([N+](=O)[O-])c2)n1	inactive
Cc1cc(C(=O)N/N=C/c2ccc(O)c([N+](=O)[O-])c2)c(C)n1-c1ccc(F)cc1	50.1 µM (active)
CN(CC1CCCO1)S(=O)(=O)c1ccc(C(=O)Nc2ccc([N+](=O)[O-])cc2)cc1 (configuration not stated)	inactive
c1ccc(CSc2nnc(-c3ccco3)c(-c3ccco3)n2)cc1	20 µM (active)
CCOc1ccc(C(=O)c2cn(Cc3ccccc3OC)c3ccc(F)cc3c2=O)cc1	inactive
COc1ccc(/C=C2\SC(=S)N(CCC(=O)Nc3cccc(C(=O)O)c3)C2=O)cc1OC	50.1 µM (active)
O=C(NCc1ccccc1)C(=O)NCC(c1ccco1)S(=O)(=O)c1ccc(Cl)cc1 (configuration not stated)	inactive
Cc1ccc(-c2nc(CS(=O)(=O)CC(=O)NCc3ccccc3Cl)c(C)o2)cc1	inactive
Cc1nc2ccn(Cc3cccnc3)c(=O)c2cc1C(=O)N1CCN(c2ccccc2F)CC1	inactive
CCOc1ccccc1N(CC)C(=O)Nc1cn(C)c(=O)c2ccccc12	inactive
Cc1ccc(C)c(CNC(=O)c2cc3ccccn3n2)c1	inactive
COc1cc(-c2noc(-c3ccc(N4CCCC4)c([N+](=O)[O-])c3)n2)cc(OC)c1OC	inactive
CS(=O)(=O)C1=NN2C(=N)/C(=C\c3ccc(OCCOc4ccccc4)cc3)C(=O)N=C2S1	50.1 µM (active)

SMILES	Potency
Cc1ccc(Cl)cc1N1CCN(S(=O)(=O)c2cc3[nH]c(=O)c(=O)[nH]c3cc2C)CC1	inactive
CCOc1cc(/C=C(\C#N)c2nc(-c3cccs3)c(NC(C)=O)s2)ccc1O	inactive
CC(=O)N(C)c1ccc(NC(=O)C(F)(F)F)cc1	inactive
Cc1ccc(CCNC(=O)c2ccc3c(c2)nc2n3CCC(C)C2)cc1 (configuration not stated)	inactive
Oc1ccc(N=Cc2sc3ccccc3c2Cl)cc1	31.6 µM (active)
CCOCCCNc1nc(-c2ccccc2)nc2ccccc12	inactive
Cc1ccc(-n2c(SCC(=O)Nc3cccc(F)c3)nc3c(oc4ccccc43)c2=O)cc1C	inactive
O=C(NNC(=O)c1cc2c(s1)CCCC2)c1ccccc1	inactive
CCOC(=O)C1CCN(c2ccc(C(=O)O)cc2[N+](=O)[O-])CC1	inactive
CCOC(=O)C1CCCN(C(=O)c2ccc3c(c2)sc2nc(-c4ccc(CC)cc4)cn23)C1 (configuration not stated)	inactive
NC(=O)N/N=C\c1cccs1	inactive
N#Cc1nc(COc2ccc(-c3ccccc3)cc2)oc1NCc1cccnc1	11.2 µM (active)
Cc1ccccc1CNC(=O)CSc1nnc(C)c2c(C)n(-c3ccccc3)nc12	inactive
Cc1ccccc1NC(=O)c1ccccc1NS(=O)(=O)c1cccc2cccnc12	inactive
CC(C)(C)C(=O)OCc1nc(-c2ccc(O)c(O)c2)cs1	56.2 µM (active)
COc1ccccc1Cn1c(CO)nc2ccccc21	inactive
O=C(NCc1ccc(F)cc1)c1ccc2nc(N3CCCCC3)sc2c1	inactive
O=c1cc(Cn2nnc(-c3ccc(Cl)cc3)n2)nc2sccn12	inactive
CC1CC(=S)Nc2ccccc2N1Cc1ccccc1 (configuration not stated)	39.8 µM (active)
COc1ccc(NC(=O)CSc2nc3ccccc3n2CC(=O)N2CCCCC2C)cc1 (configuration not stated)	inactive
Cc1nn(C(C)C(=O)Nc2ccc(C(C)C)cc2)c(=O)c2c1sc1ccccc12 (configuration not stated)	inactive
CC(C)(C)NC(=O)CSc1nc(-c2ccc(F)cc2)cc(C(F)(F)F)n1	inactive
CC1CCN(S(=O)(=O)c2ccc3c(ccn3CC(=O)O)c2)CC1	inactive
CCOc1cc(CN2CCN(C(=O)CC(C)C)CC2)ccc1OC	inactive
